# Key:
# Experiment in all cases: PBM binding z-score (relative to random genomic background probes); higher = stronger binding; sequences stand for … in GC…GCGATTGACAGCGTAGAATGAAGG
# [1] = tested on: FXR:RXRa (NR concentration 270 nM, RXRa partner concentration 90 nM)
# How it was run: (§1)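 Custom Agilent 4×180K protein-binding microarrays carried double-stranded probes. Their 34-nt variable regions held direct-repeat seeds, single-nucleotide variants, half-site ablations and random human genomic background sequences. Arrays were incubated 1 h with ligand-free nuclear receptor dimers in PBS pH 7.4, 2% milk, 0.02% Triton X-100, 1 mM DTT, 0.2 mg/mL BSA and 0.4 mg/ml salmon testes DNA. Antibodies against each partner (one per run) detected binding, and scanned fluorescence was regression-normalized. Binding z-scores use random background probes as reference.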
# [2] = tested on: LXRa:RXRa (NR concentration 270 nM, RXRa partner concentration 90 nM)
# How it was run: as §1
# [3] = tested on: LXRa homodimer (NR concentration 270 nM)
# How it was run: as §1
# [4] = tested on: LXRb:RXRa (NR concentration 270 nM, RXRa partner concentration 90 nM)
# How it was run: as §1
# [5] = tested on: LXRb homodimer (NR concentration 270 nM)
# How it was run: as §1
# [6] = tested on: PPARa:RXRa (NR concentration 270 nM, RXRa partner concentration 90 nM)
# How it was run: as §1
# [7] = tested on: PPARg:RXRa (NR concentration 180 nM, RXRa partner concentration 90 nM)
# How it was run: as §1
# [8] = tested on: PPARg:RXRa 270nM:90nM, anti-RXR (NR concentration 270 nM, RXRa partner concentration 90 nM)
# How it was run: as §1
# [9] = tested on: PPARg:RXRa 30nM:10nM, anti-RXR (NR concentration 30 nM, RXRa partner concentration 10 nM)
# How it was run: as §1
# [10] = tested on: PPARg:RXRa 90nM:30nM, anti-RXR (NR concentration 90 nM, RXRa partner concentration 30 nM)
# How it was run: as §1
# [11] = tested on: PPARg:RXRa DBDmut IVT, anti-RXR (DBD mutation: RXRa K156A/R161A, NR concentration 270 nM, RXRa partner concentration 90 nM)
# How it was run: as §1
# [12] = tested on: PPARg:RXRa IVT, anti-PPARg (NR concentration 270 nM, RXRa partner concentration 90 nM)
# How it was run: as §1
# [13] = tested on: PPARg DBDmut:RXRa IVT, anti-PPARg (DBD mutation: PPARg1 K132A/R137A, NR concentration 270 nM, RXRa partner concentration 90 nM)
# How it was run: as §1
# [14] = tested on: PPARg DBDmut IVT, anti-PPARg (DBD mutation: PPARg1 K132A/R137A, NR concentration 270 nM)
# How it was run: as §1
# [15] = tested on: PPARg homodimer (NR concentration 180 nM)
# How it was run: as §1
# [16] = tested on: PXR:RXRa (NR concentration 270 nM, RXRa partner concentration 90 nM)
# How it was run: as §1
# [17] = tested on: PXR homodimer (NR concentration 270 nM)
# How it was run: as §1
# [18] = tested on: RARa:RXR (NR concentration 270 nM, RXRa partner concentration 90 nM)
# How it was run: as §1
# [19] = tested on: RARa homodimer (NR concentration 270 nM)
# How it was run: as §1
# [20] = tested on: RARb:RXRa (NR concentration 270 nM, RXRa partner concentration 90 nM)
# How it was run: as §1
Sequence,PBM binding z-score [1],PBM binding z-score [2],PBM binding z-score [3],PBM binding z-score [4],PBM binding z-score [5],PBM binding z-score [6],PBM binding z-score [7],PBM binding z-score [8],PBM binding z-score [9],PBM binding z-score [10],PBM binding z-score [11],PBM binding z-score [12],PBM binding z-score [13],PBM binding z-score [14],PBM binding z-score [15],PBM binding z-score [16],PBM binding z-score [17],PBM binding z-score [18],PBM binding z-score [19],PBM binding z-score [20]
CCTAGTTGGTCAGGCGGTCACACACCGGATATGA,0.554,0.309,0.525,0.155,0.122,0.32,0.706,0.973,-0.186,0.129,0.37,0.945,-0.344,-0.024,0.926,0.0317,0.384,-0.0122,0.796,1.75
TCGAGTAGGTTAGGGTCATTCAGAATGGCGTCGA,4.57,3.41,0.537,3.62,-0.146,4.66,3.15,4.16,2.2,3.52,2.47,2.77,-0.28,0.496,2.22,4.55,2.03,5.08,0.43,3.08
CCTAGCAGGCCTATCTGGGTCACTCAAGGCTTGA,0.317,0.546,-0.58,0.838,-1.2,3.07,1.7,2.01,-0.0826,1.15,3.65,4.63,-0.467,-0.863,0.541,0.789,-0.468,1.38,-0.645,0.909
CATACAGGGGCAGCTAGGCCAGAGTAGGGACGGC,-0.362,-0.459,-0.661,-0.557,-0.608,-0.483,0.23,-0.457,-0.311,-0.744,-0.41,0.399,-0.422,-0.72,-0.555,-0.802,-0.878,-0.828,0.188,1.17
CCTCCTAGGTCAATGGTCAGCTAAAGCAGCTCGC,3.28,2.46,0.212,2.07,0.406,3.53,3.92,5.19,2.32,4.99,3.61,3.53,-0.066,0.119,2.06,1.28,-0.0378,1.98,0.584,3.77
CCTCGGAGGACAACAGGAGGTCAGAGATGCCAGA,1.06,1.85,2.02,1.36,-0.479,2.08,0.895,0.272,-0.499,-0.289,-0.0162,0.314,-0.377,-1.49,1.1,2.04,0.508,2.05,0.885,2.8
TCATATAGGTAAAAGGTGAAAGTCGGTGTGGTAA,1.8,2.29,0.452,2.29,0.0331,5.57,9.43,8.85,10.3,10.2,5.72,5.59,2.1,0.745,2.06,2.17,0.508,3.73,2.49,2.22
ACTAGCAGGCCAAGGGCCACTCAAGATTAGTCCG,-0.56,-0.559,-0.856,-1,-1.27,0.699,2.13,3.13,1.28,2.51,0.244,0.822,-0.352,-1.82,-0.633,-0.879,-0.75,-0.678,-0.685,0.884
GCTGTTAGGTCAACTGATGGTCAGCTAAAGCTCG,4.8,3.67,0.551,2.5,1.02,3.78,2,2.74,0.501,1.61,4.04,2.94,0.716,0.227,3.51,2.32,-0.291,3.69,0.121,4.4
CAAACTAGGTCCAGGTCAAAGTCGGTTTGTGCCA,2.21,2.36,1.47,1.98,0.0545,3.29,2.6,3.28,0.928,2.59,3.43,3.67,0.261,-0.192,1.29,2.57,0.685,2.22,0.417,2.9
TTACCAAGGTGGGCTGAGGTCGTTGATCCAACTC,1.56,0.463,-0.083,0.938,-0.656,0.97,-0.473,0.212,-0.219,-0.0469,-0.241,0.386,-0.362,-0.213,-0.101,2.86,0.257,1.14,0.0238,0.446
TCTATTAGTTGATTAGGGCAACGGAAACAGCGGA,0.551,0.44,0.103,0.473,0.812,0.801,0.284,1.99,3.35,3,2.04,1.27,0.436,0.954,0.288,0.192,0.475,0.276,0.743,0.963
GGAACGAGGGCACGTTGATAGCAGAGTTTGATGG,0.419,0.105,-0.441,0.08,-0.424,1.67,1.7,1.56,0.331,1.19,4.33,3.73,0.361,-0.223,-0.0757,0.508,-0.125,0.282,-0.225,2.37
CCGACTGGGGTAAAGGTTACCATACTCAGTACGA,1.25,1.37,-0.204,2.11,-0.702,5.22,11.1,9.31,8.82,10.7,3.8,5.39,0.251,0.0634,1.25,1.93,-0.316,3.23,0.475,2.02
CATACAGGGTCAGCTACGCCAGAGTAGGGACGGC,4.39,3.1,0.0565,2.3,0.562,4.28,3.26,3.22,0.875,2.03,1.11,2.35,0.652,1.25,1.54,2.22,-0.0173,3.27,0.771,3.99
ACTTACGGGTCAACGAGGTTATAGGACGCGTATA,5.95,5.07,0.89,4.43,0.538,5.78,5.7,5.53,2.04,4.25,3.03,4.18,1.47,0.791,2,5.08,2.36,5,1.18,4.41
CGTCCACGGTCAAAGGTCAGTGAAGAGATGACGG,5.45,4.83,1.87,3.7,-0.0177,5.49,7.71,7.46,5.82,7.93,1.1,3.94,-0.461,-0.195,6.23,4.9,0.288,7.25,2.09,5.01
TCTTGTAGATCATCAGGTTAAGAAAGCTGGCCAA,0.48,0.703,0.27,0.642,-0.0532,0.993,-0.352,1.6,2.71,1.98,2.18,1.18,1.16,0.736,0.119,0.47,-0.117,0.63,0.422,0.398
GCTTATGGGTCAAAGGTTATAGCATGAATAGAAT,6.45,5.27,0.469,5.46,0.477,6.76,11.9,10.1,10.2,11,7.1,7.2,2.03,2.31,2.17,5.71,0.209,7.4,1.13,4.41

# From the supplement of paper PMC6555819
